# Screening results as filed in PubChem.
# A selection: hits, their analogues and other compounds. The true share with any hit is near 27%.
# CYP2C9 inh – inhibitors of human CYP2C9; P11712; CYP2C9 Supersomes, luciferin-H conversion, luminescence; inhibition, % at 5 µM; 20% of 96,000 active; AID 777;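 active = blocking of liver enzyme CYP2C9 beyond about 50% at 5 µM, limit read from the data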
# Target sequence (P11712 whole entry, looked up): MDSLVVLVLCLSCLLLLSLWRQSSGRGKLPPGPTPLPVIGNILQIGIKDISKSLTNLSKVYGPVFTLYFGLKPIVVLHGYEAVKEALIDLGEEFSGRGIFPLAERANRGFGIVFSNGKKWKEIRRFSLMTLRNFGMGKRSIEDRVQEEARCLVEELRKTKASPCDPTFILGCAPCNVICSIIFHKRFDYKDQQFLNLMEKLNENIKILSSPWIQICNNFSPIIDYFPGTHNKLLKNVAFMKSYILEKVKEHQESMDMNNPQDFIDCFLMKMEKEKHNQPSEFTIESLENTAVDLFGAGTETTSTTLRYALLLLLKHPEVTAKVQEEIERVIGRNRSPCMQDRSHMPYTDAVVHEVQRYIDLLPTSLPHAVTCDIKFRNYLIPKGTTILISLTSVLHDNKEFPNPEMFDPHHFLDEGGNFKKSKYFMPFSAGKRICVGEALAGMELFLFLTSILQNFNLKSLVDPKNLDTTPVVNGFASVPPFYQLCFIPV
# CYP2C9 activ – activators of human CYP2C9 | P11712 | recombinant CYP2C9, luciferin-H conversion, luminescence; stronger effect = higher value; factor 1 = untreated enzyme, 0 = blocked | activation factor at 5 µM | 1.4% of 96,000 active | AID 1024;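 active = activation factor of 2 or more for CYP2C9 at a 5 µM dose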;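 also: 0 = sulfaphenazole-blocked wells and 1 = vehicle-only wells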
# Cav32 inh – inhibitors of human Cav3.2 T-type calcium channel; Cav3.2-expressing cells, Fluo-4 calcium fluorescence FDSS; stronger effect = lower value; 4% of 100,000 active; B-score at 10 µM; AID 449739; O95180;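 active = single-dose well whose peak fluorescence ratio is a statistical outlier from its plate by either plate-standardised score or position-corrected B-score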
# PTK2B oligo ant – Pyk2 (human) oligomerization antagonism. Q14289. Q293 cells, Pyk2 FERM NanoBiT luminescence; stronger effect = lower value. z-score (the deposit names both 25 µM and 10 µM). 0.83% of 99,000 active. AID 1347419;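 active = Z-score of -3 or lower, scaled per plate to the spread of control and sample wells; inactive = z-score above -3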;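 also: negative z-score means lost luminescence so less FERM oligomerization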
# CYP2C19 inhib – human CYP2C19 inhibition | inhibition, % at 5 µM | CYP2C19 Supersomes, luciferin-H EGE luminescence, 30 min | 21% of 96,000 active;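 active = CYP2C19 inhibition above a set limit at 5 µM in the primary screen, cut at about 50% in these data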;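 also: plate controls were negative control wells for no effect and 2.5 mM tranylcypromine positive control for full effect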
# CYP2C19 act – activators of human cytochrome P450 2C19 | P33261 | recombinant CYP2C19, luciferin-H EGE luminescence; stronger effect = higher value; 0 = fully inhibited enzyme, 1 = untreated enzyme | activation factor at 5 µM | 96,000 tested, under 10 active;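 active = activation factor of at least 2 at 5 µM in the primary screen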;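 also: 0 = wells with 2.5 mM tranylcypromine and 1 = vehicle-only wells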
# The depositor's hits bear a star; · = no result shown.
SMILES,CYP2C9 inh,CYP2C9 activ,Cav32 inh,PTK2B oligo ant,CYP2C19 inhib,CYP2C19 act
CCOc1ccccc1CN(CCc1ccc2c(c1)OCO2)Cc1ccccn1,58*,0.4,-4.3*,0.83,98*,0
CN1CCN(Cc2ccc(-c3ccc(Cl)cc3)o2)CC1,7,0.9,-1.3,0,57*,0.4
Cc1ccccc1OCCCCc1c(C)n[nH]c1C,50*,0.5,-4.4,-1.7,65*,0.3
Cc1cc(C)n2cc(CSc3nnnn3-c3ccc(Cl)cc3)nc2n1,-118,2.2*,0.84,0.71,-5,1.1
Cc1cc(SCC(=O)NC(=O)NCc2ccco2)nc2c(C)cccc12,22,0.8,-0.66,0.72,33,0.7
CCOc1ccccc1C1CC(=O)Nc2cc3c(cc21)OCCO3 (centres undefined),69*,0.3,-2.2,-2,54*,0.5
OC(COc1ccc2c(c1)OCO2)CN1CCc2ccccc2C1 (centres undefined),8,0.9,-0.58,0.83,43,0.6
CC(=O)c1cc(-c2nc3ccccc3n2C)n(C)c1,73*,0.3,-0.14,0.46,56*,0.4
CCC(CC)c1nc(NCCC(=O)O)c2ccccc2n1,4,1,0.76,0.5,-3,1
Cc1ccc(N(CC(=O)N/N=C/c2ccc(OC3CSC3)cc2)S(=O)(=O)c2ccccc2)cc1,38,0.6,-2.7*,-1.4,36,0.6
C#CCSc1nnc(-c2ccc(OC)cc2)o1,-2,1,0.14,0.16,16,0.8
C/C(=N\NC(=O)CC1N=C(Cc2ccccc2)NNC1=O)c1ccccc1 (centres undefined),-9,1.1,0.75,0.26,4,1
CC(=O)N1c2ccccc2C(=O)OC1c1cccnc1 (centres undefined),10,0.9,-0.67,-0.11,12,0.9
Cc1ccc(-c2nc(CS(=O)CC(=O)NCCC(C)C)c(C)o2)cc1 (centres undefined),68*,0.3,-1.3,·,49,0.5
O=C1Nc2cc(Cl)c(Cl)cc2N(O)N1c1ccc(Cl)c(Cl)c1,54*,0.5,-1.6,-0.04,12,0.9
CC(OC(=O)c1ccco1)C(=O)NCc1cccs1 (centres undefined),·,·,0.43,2.2,·,·
Cc1ccccc1S(=O)(=O)Nc1nc2ccccc2nc1N1CCOCC1,70*,0.3,0.12,-0.39,4,1
O=C1CCn2nc(-c3ccc(Cl)cc3)cc2N1,8,0.9,0.083,·,-5,1
C=CCn1c(SCC(=O)NC(=O)NCc2ccco2)nc2sc(C)c(C)c2c1=O,27,0.7,0.11,-1,19,0.8
O=C(O)c1ccc(CN2CCCCC2)o1,-6,1.1,0.19,0.29,-6,1.1
COc1cc(NC(=O)Cn2ncc3c2-c2ccccc2OC3)cc(OC)c1OC,40,0.6,0.52,·,55*,0.5
C=CCn1c(C)cc(C(=O)COc2nncc3ccccc23)c1C,-103,2*,-0.023,-0.37,61*,0.4
Cc1oc(-c2ccccc2Cl)nc1Cn1cccc1C1=NC(c2ccccc2)CO1 (centres undefined),75*,0.3,-6.7*,-0.04,43,0.6
CCCCNC(=O)c1cn(-c2ccc(OCC)cc2)c(=O)c2cc(OC)c(OC)cc12,38,0.6,-1.4,-0.53,6,0.9
COc1ccccc1-c1nnc2n1N=C(C)CS2,-1,1,0.027,0.02,15,0.9
SMILES,CYP2C9 inh,CYP2C9 activ,Cav32 inh,PTK2B oligo ant,CYP2C19 inhib,CYP2C19 act
COC(=O)NCCOC(=O)N(O)c1ccc(Br)cc1,2,1,0.0083,0.36,68*,0.3
O=C(NCc1ccco1)c1ccc2snnc2c1,·,·,0.94,-0.55,·,·
CC(C)C(=O)Nc1cccc(S(=O)(=O)c2cccc(NC(=O)C(C)C)c2)c1,·,·,0.72,0.88,·,·
COCCn1nnnc1C(c1ccccc1OC)N1CCN(c2ccccc2)CC1 (centres undefined),10,0.9,-0.1,-2.6,34,0.7
COCCNCCOCCOc1ccc(Cl)c(C)c1,-4,1,-0.25,0.47,32,0.7
CCCCn1nc2cc(C(=O)NCc3ccccc3OC)ccc2c1OCC,56*,0.4,-0.4,·,47,0.5
COc1ccccc1C1=NOC(C)(c2sc(-c3ccc(Cl)cc3)nc2C)C1 (centres undefined),·,·,0.052,·,·,·
CCn1c(SCC(=O)N2CCCC2)nnc1-c1ccc(N)cc1,·,·,1,0.73,·,·
Cn1c(C(=O)NC2CCCC2)cc2c(=O)n(C)c3ccccc3c21,5,1,1.5,·,56*,0.4
COc1ccc(C(=O)NCCSCc2ccccc2C)cc1,52*,0.5,-2.2,0.72,55*,0.4
C=CCn1c(SCC(=O)c2ccc(OC)cc2)nnc1C(C)NC(=O)c1cccs1 (centres undefined),5,1,0.087,0.1,-2,1
COc1ccc(/C=N/NC(=O)c2ccn[nH]2)cc1COc1ccc(Cl)cc1Cl,40,0.6,0.69,-2.5,22,0.8
CCN(CCCNC(=O)c1c(C)cc(=O)oc1C)c1cccc(C)c1,72*,0.3,-0.27,1.4,92*,0.1
O=C1[C@H](CC[C@H](O)c2ccc(F)cc2)[C@@H](c2ccc(O)cc2)N1c1ccc(F)cc1,·,·,-4.1*,·,·,·
COc1ccc(S(=O)(=O)N2CCC(n3cnc4cc(C(F)(F)F)ccc43)CC2)cc1,47,0.5,-6.2*,0.09,74*,0.3
CCOC(=O)c1c(C)[nH]c(C(=O)COC(=O)C2CC(=O)N(Cc3ccccc3)C2)c1C (centres undefined),42,0.6,-0.036,1.6,42,0.6
CCc1ccc2[nH]c(=O)c(C(c3nnnn3CC3CCCO3)N3CCCc4ccccc43)cc2c1 (centres undefined),-3,1,-1,-0.27,-10,1.1
CCOC(=O)N(CC)OC(=O)Nc1ccc(Cl)cc1,58*,0.4,0.071,-0.51,78*,0.2
O=C(O)CCn1cc(/C=C/C(=O)c2ccc(Cl)cc2)c(-c2ccc(Br)cc2)n1,·,·,·,-1.3,·,·
O=C(NC(Nc1cc(C(F)(F)F)ccc1Cl)C(=O)c1ccccc1)c1ccccc1 (centres undefined),-5,1,-2.5,-0.11,7,0.9
